Data: PubChem BioAssay AID1851 (National Center for Advancing Translational Sciences (NCATS), 2009)
Hit rate of the full screen: of about 16,000 compounds, about 5,100 (32%) were called active. Another 25% or so got no clear call; they are omitted. This is one part of the list. Values without a mark were called inactive. Calls come from the whole dose curve; as a rule, active = well fitted curve in the direction sought with a large enough effect; inconclusive = small, poorly fitted or top-dose-only effect, or effect the other way; inactive = no such curve, though single readings can be large or run the other way.
% is set by controls: 0 for no effect and ±100 for the full control effect.

Each compound was assayed against Cytochrome P450 3A4 (Homo sapiens) (UniProt P08684) (assay: Cytochrome panel assay with activity outcomes). Details: recombinant CYP, pro-luciferin dealkylation, luminescence, p450-cyp3a4; series mostly up to 57.1 µM; activity, negative = inhibition: at the top concentration.
Cytochrome P450 3A4 (Homo sapiens), sequence (P08684 whole entry, looked up): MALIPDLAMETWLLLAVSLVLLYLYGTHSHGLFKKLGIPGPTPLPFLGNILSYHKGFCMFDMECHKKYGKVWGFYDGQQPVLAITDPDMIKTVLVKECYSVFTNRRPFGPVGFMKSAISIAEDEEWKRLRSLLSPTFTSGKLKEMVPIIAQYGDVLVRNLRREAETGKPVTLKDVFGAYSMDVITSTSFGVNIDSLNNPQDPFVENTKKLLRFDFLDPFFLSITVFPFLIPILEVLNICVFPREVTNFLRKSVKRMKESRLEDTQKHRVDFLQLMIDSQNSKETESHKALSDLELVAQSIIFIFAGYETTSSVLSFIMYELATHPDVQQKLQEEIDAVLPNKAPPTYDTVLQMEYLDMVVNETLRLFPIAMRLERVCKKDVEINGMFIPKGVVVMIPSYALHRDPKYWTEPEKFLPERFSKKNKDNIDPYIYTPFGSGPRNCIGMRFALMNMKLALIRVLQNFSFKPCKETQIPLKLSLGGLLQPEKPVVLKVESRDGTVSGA
In the case of `CCOc1ccc(C(Nc2ccc(C)cc2)P2(=O)OCC(C)(C)CO2)cc1` (configuration not stated), the AC50 is reported as 3.98 µM (active).
`C/C(=N\NC(=O)c1ccccc1C)c1ccc(NC(=O)c2cccs2)cc1` was tested, and the activity, negative = inhibition was -4.96% [at 2.29 µM].
With `S=c1c2[nH]cnc2ncn1CCSc1ncnc2nc[nH]c12` the activity, negative = inhibition was -9.42% [at 11.4 µM].
For `CC(=O)Nc1ccc(NC2=Nc3ccccc3N3C2=Nc2c(c(C)nn2-c2ccccc2)C3c2ccccc2)cc1` (configuration not stated), the “activity, negative = inhibition” value was -15.2%.
With `CCC(=O)n1nc(-c2ccc(OC)cc2)nc1N` the “activity, negative = inhibition” value was -24.7%.
With `COc1ccccc1S(=O)(=O)Nc1ccc(-c2nnc3n2CCCCC3)cc1` the AC50 was 14.1 µM (active).
`Cc1ccc(C(=O)Nc2cc(Cl)ccc2OC(=O)c2ccc(C)cc2)cc1` was tested, and the activity, negative = inhibition was -3.15% [at 2.29 µM].
With `COc1ccc(-n2c(=O)c(-c3ccc(F)cc3)nc3cncnc32)cc1` the “activity, negative = inhibition” value was -30.6%.
With `Nc1ccccc1S(N)(=O)=O` the activity, negative = inhibition was 3.31% [at 25.6 µM].
`O=C(Nn1cnc2ccccc2c1=O)c1ccc(F)cc1Cl` was tested, and the “activity, negative = inhibition” value was -7.59%.
`OCCSCc1cc(Cl)cc(Cl)c1O` was tested, and the activity, negative = inhibition was -27.9% [at 11.4 µM].
For `C/C(=N\[N+](C)(C)C)c1ccc(C)c(C)c1`, the activity, negative = inhibition was -5.81% [at 11.4 µM].
With `N#C[C@@H](N=Nc1ccccc1C(=O)O)C(N)=O` the activity, negative = inhibition was -6.32% [at 11.4 µM].
`CCN[C@@H]1C[C@H](C)S(=O)(=O)c2sc(S(N)(=O)=O)cc21` showed an activity, negative = inhibition of -31.7% [at 25.6 µM].
In the case of `C[C@@H](C(=O)Nc1ccc2ccccc2c1)[C@H]1C[C@]1(C)[C@H](NC(=O)c1cnccn1)c1ccccc1`, the AC50 is reported as 0.631 µM (active).
For `C(=N/Nc1nnc2c(n1)[nH]c1ccccc12)/c1cccnc1`, the AC50 was 3.98 µM (active).
For `COc1ccc2[nH]cc(CCNc3cc(-c4ccccc4OC)ncn3)c2c1`, the AC50 was 6.31 µM (active).
With `CC(C)CCNC(=O)C12CN(Cc3ccccc3)CC1C(c1cccc([N+](=O)[O-])c1)=NO2` (configuration not stated) the AC50 was 12.6 µM (active).
With `Cn1c(CN2CCCCC2)nc2cc(NC(=O)c3ccc(Cl)cc3)ccc21` the AC50 was 15.8 µM (active).
For `COc1ccc(CNc2ncnc3ccc(-c4ccccc4CN(C)C)cc23)c(OC)c1`, the AC50 was 7.94 µM (active).
`Cc1cccc(-n2c(=O)c3c(n4cnnc24)-c2ccccc2CC32CCCCC2)c1` was tested, and the activity, negative = inhibition was -17.5% [at 2.29 µM].
For `Nc1nc(Br)c2c(F)cccc2c1-c1ccc(Cl)cc1`, the AC50 was 20 µM (active).
Compound `O=c1c[n+](CCCC[n+]2cc(=O)o[nH]2)[nH]o1` has an activity, negative = inhibition of -11.2% [at 11.4 µM].
In the case of `CC(=O)N1CCC2(CCN(Cc3ccncc3)CC2)CC1`, the AC50 is reported as “inactive”.
With `CN1CCN(c2ncncc2-c2ccccc2Cl)CC1` the AC50 was 1.58 µM (active).
With `C=CC[C@@H]1C=C[C@H](ON=C(C)C)[C@H](CO)O1` the activity, negative = inhibition was -13.4% [at 11.4 µM].
`Cc1nn(C)cc1C(C(=O)NC1CCCCC1)N(C(=O)Cc1cccs1)c1ccc(C(C)C)cc1` (configuration not stated) was tested, and the AC50 was 2.51 µM (active).
